# Source: paper PMC8384837, “Expanding the binding specificity for RNA recognition by a PUF domain”
# Changes are numbered by the printed parent chain.
# What was measured:
# Test in all cases: yeast three-hybrid, YBZ-1, SC-Leu-His + 0.5 mM 3-AT, 4 days
# Conditions in all cases: tags: N-Gal4 AD-HA kept; label: inside an RPR1-promoter hybrid RNA with tandem MS2 sites; ssRNA
# PUM1 PUF domain R3-SNF = PUM1 PUF domain R3-SNF (Homo sapiens, UniProt Q14671 828-1176, C935S;R936N;Q939F)
# Method in brief: (§1)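 Each repeat of the Pumilio-1 PUF domain was randomized at its three base-contacting residues, and these libraries were co-expressed from a centromeric plasmid with matching RNA elements in strain YBZ-1. After four days on SC-Leu (input) or SC-Leu-His + 0.5 mM 3-AT (selection), the repeat regions were PCR-amplified and Illumina-sequenced. The interaction score compares variant frequency between input and selection as a log change, computed in log2 with a pseudocount of 1 for absent variants.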
# PUM1 PUF domain R6-VWC = target: T1, PUM1 PUF domain R6-VWC (Homo sapiens, UniProt Q14671 828-1176, N1043V;Y1044W;Q1047C)
# T1 sequence: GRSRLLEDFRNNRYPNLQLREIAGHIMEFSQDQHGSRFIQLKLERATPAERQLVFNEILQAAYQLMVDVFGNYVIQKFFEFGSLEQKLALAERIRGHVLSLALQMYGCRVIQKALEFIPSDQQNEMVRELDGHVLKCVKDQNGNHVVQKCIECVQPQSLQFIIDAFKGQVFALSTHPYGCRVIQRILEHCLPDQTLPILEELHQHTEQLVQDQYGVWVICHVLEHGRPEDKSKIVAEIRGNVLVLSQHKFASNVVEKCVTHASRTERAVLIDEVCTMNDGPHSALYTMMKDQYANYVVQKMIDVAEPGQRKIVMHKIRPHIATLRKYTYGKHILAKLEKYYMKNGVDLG
# Method in brief: as §1
# PUM1 PUF domain R5-LHC = PUM1 PUF domain R5-LHC (Homo sapiens, UniProt Q14671 828-1176, C1007L;R1008H;Q1011C)
# Method in brief: as §1
# PUM1 PUF domain R6-GFR = target: T2, PUM1 PUF domain R6-GFR (Homo sapiens, UniProt Q14671 828-1176, N1043G;Y1044F;Q1047R)
# T2 sequence: T1 sequence with V216G, W217F, C220R
# Method in brief: as §1
# PUM1 PUF domain R8-KHR = PUM1 PUF domain R8-KHR (Homo sapiens, UniProt Q14671 828-1176, N1122K;Y1123H;Q1126R)
# Method in brief: as §1
# PUM1 PUF domain R3-GWM = PUM1 PUF domain R3-GWM (Homo sapiens, UniProt Q14671 828-1176, C935G;R936W;Q939M)
# Method in brief: as §1
# PUM1 PUF domain R8-SWF = PUM1 PUF domain R8-SWF (Homo sapiens, UniProt Q14671 828-1176, N1122S;Y1123W;Q1126F)
# Method in brief: as §1
# PUM1 PUF domain R5-SIC = PUM1 PUF domain R5-SIC (Homo sapiens, UniProt Q14671 828-1176, C1007S;R1008I;Q1011C)
# Method in brief: as §1
# PUM1 PUF domain R6-VWG = target: T3, PUM1 PUF domain R6-VWG (Homo sapiens, UniProt Q14671 828-1176, N1043V;Y1044W;Q1047G)
# T3 sequence: T1 sequence with C220G
# Method in brief: as §1
# PUM1 PUF domain R5-LNS = PUM1 PUF domain R5-LNS (Homo sapiens, UniProt Q14671 828-1176, C1007L;R1008N;Q1011S)
# Method in brief: as §1
# PUM1 PUF domain R5-NSR = PUM1 PUF domain R5-NSR (Homo sapiens, UniProt Q14671 828-1176, C1007N;R1008S;Q1011R)
# Method in brief: as §1
# PUM1 PUF domain R6-LFA = target: T4, PUM1 PUF domain R6-LFA (Homo sapiens, UniProt Q14671 828-1176, N1043L;Y1044F;Q1047A)
# T4 sequence: T1 sequence with V216L, W217F, C220A
# Method in brief: as §1
# PUM1 PUF domain R6-TFM = target: T5, PUM1 PUF domain R6-TFM (Homo sapiens, UniProt Q14671 828-1176, N1043T;Y1044F;Q1047M)
# T5 sequence: T1 sequence with V216T, W217F, C220M
# Method in brief: as §1
# PUM1 PUF domain R8-RFD = PUM1 PUF domain R8-RFD (Homo sapiens, UniProt Q14671 828-1176, N1122R;Y1123F;Q1126D)
# Method in brief: as §1
# PUM1 PUF domain R1-QLR = PUM1 PUF domain R1-QLR (Homo sapiens, UniProt Q14671 828-1176, S863Q;R864L;Q867R)
# Method in brief: as §1
# PUM1 PUF domain R7-TRR = PUM1 PUF domain R7-TRR (Homo sapiens, UniProt Q14671 828-1176, S1079T;N1080R;E1083R)
# Method in brief: as §1
# PUM1 PUF domain R4-SFP = PUM1 PUF domain R4-SFP (Homo sapiens, UniProt Q14671 828-1176, N971S;H972F;Q975P)
# Method in brief: as §1
# PUM1 PUF domain R4-CRR = PUM1 PUF domain R4-CRR (Homo sapiens, UniProt Q14671 828-1176, N971C;H972R;Q975R)
# Method in brief: as §1
# PUM1 PUF domain R3-RVM = PUM1 PUF domain R3-RVM (Homo sapiens, UniProt Q14671 828-1176, C935R;R936V;Q939M)
# Method in brief: as §1
sequence,measurement,setting,value
GGCUAGAACUAGUGGAUCCCCCGGCGCCCGGCGGCUCGAGCCCGGGUAAGUGUAAAUAGUCUGCAUGCCGCCGGGCGCCAUGCCUGCAGGUCGACUCUAGAAAACAUG,binding signal,PUM1 PUF domain R3-SNF,2.65 log2 enrichment (interaction score)
same,binding signal,PUM1 PUF domain R6-VWC,3.32 log2 enrichment (interaction score)
same,binding signal,PUM1 PUF domain R5-LHC,2.44 log2 enrichment (interaction score)
same,binding signal,PUM1 PUF domain R6-GFR,4.38 log2 enrichment (interaction score)
same,binding signal,PUM1 PUF domain R8-KHR,2.92 log2 enrichment (interaction score)
same,binding signal,PUM1 PUF domain R3-GWM,2.49 log2 enrichment (interaction score)
same,binding signal,PUM1 PUF domain R8-SWF,2.33 log2 enrichment (interaction score)
same,binding signal,PUM1 PUF domain R5-SIC,3.43 log2 enrichment (interaction score)
same,binding signal,PUM1 PUF domain R6-VWG,2.67 log2 enrichment (interaction score)
GGCUAGAACUAGUGGAUCCCCCGGCGCCCGGCGGCUCGAGCCCGGGUAAGUGUUAAUAGUCUGCAUGCCGCCGGGCGCCAUGCCUGCAGGUCGACUCUAGAAAACAUG,binding signal,PUM1 PUF domain R5-LNS,4.81 log2 enrichment (interaction score)
same,binding signal,PUM1 PUF domain R5-NSR,4.06 log2 enrichment (interaction score)
GGCUAGAACUAGUGGAUCCCCCGGCGCCCGGCGGCUCGAGCCCGGGUAAGUGAAAAUAGUCUGCAUGCCGCCGGGCGCCAUGCCUGCAGGUCGACUCUAGAAAACAUG,binding signal,PUM1 PUF domain R6-LFA,6.15 log2 enrichment (interaction score)
same,binding signal,PUM1 PUF domain R6-TFM,2.84 log2 enrichment (interaction score)
same,binding signal,PUM1 PUF domain R6-VWG,6.85 log2 enrichment (interaction score)
GGCUAGAACUAGUGGAUCCCCCGGCGCCCGGCGGCUCGAGCCCGGGUAAGCGUAAAUAGUCUGCAUGCCGCCGGGCGCCAUGCCUGCAGGUCGACUCUAGAAAACAUG,binding signal,PUM1 PUF domain R8-RFD,4.38 log2 enrichment (interaction score)
same,binding signal,PUM1 PUF domain R8-KHR,6.43 log2 enrichment (interaction score)
same,binding signal,PUM1 PUF domain R8-SWF,1.73 log2 enrichment (interaction score)
GGCUAGAACUAGUGGAUCCCCCGGCGCCCGGCGGCUCGAGCCCGGGUAAGUGUAAAUCGUCUGCAUGCCGCCGGGCGCCAUGCCUGCAGGUCGACUCUAGAAAACAUG,binding signal,PUM1 PUF domain R1-QLR,4.6 log2 enrichment (interaction score)
GGCUAGAACUAGUGGAUCCCCCGGCGCCCGGCGGCUCGAGCCCGGGUAAGUGCAAAUAGUCUGCAUGCCGCCGGGCGCCAUGCCUGCAGGUCGACUCUAGAAAACAUG,binding signal,PUM1 PUF domain R6-GFR,6.98 log2 enrichment (interaction score)
GGCUAGAACUAGUGGAUCCCCCGGCGCCCGGCGGCUCGAGCCCGGGUAAGUCUAAAUAGUCUGCAUGCCGCCGGGCGCCAUGCCUGCAGGUCGACUCUAGAAAACAUG,binding signal,PUM1 PUF domain R7-TRR,3.35 log2 enrichment (interaction score)
GGCUAGAACUAGUGGAUCCCCCGGCGCCCGGCGGCUCGAGCCCGGGUAAGUGUAAGUAGUCUGCAUGCCGCCGGGCGCCAUGCCUGCAGGUCGACUCUAGAAAACAUG,binding signal,PUM1 PUF domain R3-GWM,1.14 log2 enrichment (interaction score)
GGCUAGAACUAGUGGAUCCCCCGGCGCCCGGCGGCUCGAGCCCGGGUAAGUGUAUAUAGUCUGCAUGCCGCCGGGCGCCAUGCCUGCAGGUCGACUCUAGAAAACAUG,binding signal,PUM1 PUF domain R4-SFP,7.15 log2 enrichment (interaction score)
GGCUAGAACUAGUGGAUCCCCCGGCGCCCGGCGGCUCGAGCCCGGGUAAGUGUACAUAGUCUGCAUGCCGCCGGGCGCCAUGCCUGCAGGUCGACUCUAGAAAACAUG,binding signal,PUM1 PUF domain R4-SFP,6.2 log2 enrichment (interaction score)
same,binding signal,PUM1 PUF domain R4-CRR,3.13 log2 enrichment (interaction score)
GGCUAGAACUAGUGGAUCCCCCGGCGCCCGGCGGCUCGAGCCCGGGUAAGUGUAAUUAGUCUGCAUGCCGCCGGGCGCCAUGCCUGCAGGUCGACUCUAGAAAACAUG,binding signal,PUM1 PUF domain R3-RVM,2.43 log2 enrichment (interaction score)
GGCUAGAACUAGUGGAUCCCCCGGCGCCCGGCGGCUCGAGCCCGGGUAAGUGUCAAUAGUCUGCAUGCCGCCGGGCGCCAUGCCUGCAGGUCGACUCUAGAAAACAUG,binding signal,PUM1 PUF domain R5-NSR,4.06 log2 enrichment (interaction score)
